Bioassay records as filed in PubChem.
eIF4H inh = human eIF4H binding inhibitors, primary screen, translation initiation inhibitor project, biochemical, uHTS, fluorescence polarization. eIF4H fluorescence polarization binding assay. inhibition, % at 35 µM. 0.94% of 290,000 active. AID 2012, 2009;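 also: calls also rest on retests at 20 µM and on dose response follow-up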
PABP FP inh = PABP poly(A) RNA binding inhibitors, primary screen, biochemical, fluorescence polarization, uHTS | calls only at 35 µM | AID 2014, 2009 | 1% of 290,000 active | Polyadenylate-binding protein 1 (Homo sapiens), P11940;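 also: calls also rest on retests at 20 µM and on dose response follow-up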
PABP1 MLLE inh = inhibitors of PABP1 MLLE–PAM2 peptide binding, primary screen, biochemical, fluorescence polarization, FITC-PAM2, GST-MLLE; Polyadenylate-binding protein 1 (Homo sapiens), P11940; inhibition, % at 20 µM; 0.36% of 360,000 active; AID 588489, 2011; in the data active = inhibition above about 35%, passing the limit was not always enough;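 also: plate controls were DMSO wells with GST-MLLE for no effect and wells lacking GST-MLLE protein for full effect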
A3A deaminase = APOBEC3A ssDNA deaminase inhibitors, primary screen, selectivity assay for APOBEC3G inhibitor project, biochemical, FAM/TAMRA oligo cleavage fluorescence | DNA dC->dU-editing enzyme APOBEC-3A (Homo sapiens), P31941 | recombinant A3A, FAM/TAMRA ssDNA deamination fluorescence | inhibition, % at 20 µM | 0.41% of 330,000 active;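 active = at least 40% inhibition at 20 µM here, with at most 30% in a related deaminase screen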;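 also: plate controls were A3A with DMSO for no effect and wells lacking A3A enzyme for full effect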
PHOSPHO1 block = PubChem AID 1565; Phosphoethanolamine/phosphocholine phosphatase (Homo sapiens), Q8TCT1; recombinant PHOSPHO1, absorbance phosphatase assay; inhibition, % at 13.3 µM; 1.1% of 290,000 active; in the data active = inhibition above about 60%
Target sequence (Q8TCT1 whole entry, looked up): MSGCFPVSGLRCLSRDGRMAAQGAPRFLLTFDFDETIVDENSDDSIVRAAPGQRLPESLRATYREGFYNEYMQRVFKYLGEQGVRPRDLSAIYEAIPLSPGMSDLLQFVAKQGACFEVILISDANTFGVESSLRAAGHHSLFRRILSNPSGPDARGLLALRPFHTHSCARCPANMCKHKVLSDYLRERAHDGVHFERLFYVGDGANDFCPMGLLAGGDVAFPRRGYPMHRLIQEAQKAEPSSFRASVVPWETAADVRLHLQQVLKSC
A3G deaminase = APOBEC3G DNA deaminase inhibitors, primary screen, biochemical, fluorescence, single-stranded DNA substrate, uHTS. inhibition, % at 20 µM. 0.28% of 330,000 active. recombinant A3G, ssDNA deamination FAM/TAMRA fluorescence. DNA dC->dU-editing enzyme APOBEC-3G (Homo sapiens), Q9HC16;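 active = inhibition of at least 40% at 20 µM, with no more than 30% in the related APOBEC3A deaminase screen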;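 also: plate controls were DMSO wells with A3G for no effect and wells lacking A3G enzyme for full effect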
Active calls of the source: *; i = inactive; ? = inconclusive; / = not tested or not shown; + = active, no number. Sampled rows, rich in hits. Any-hit rate of the full collection: about 2.6%. Unless noted, no rule for the calls is given here.

SMILES	eIF4H inh	PABP FP inh	PABP1 MLLE inh	A3A deaminase	PHOSPHO1 block	A3G deaminase
NC(=O)c1c(N)sc2c1CCCC2	?	?	-5.5	-2.0	92.4*	6.3
S=c1[nH]nc(CSc2nc3ccccc3s2)o1	-1.9	i	-31.5	-2.9	105.3*	25.8
COC(=O)c1ccc(C2C(C(=O)c3cc4ccccc4o3)=C(O)C(=O)N2c2cc(C)on2)cc1 (stereo not given)	?	+	-34.7	-7.1	12.7	-5.6
CC1=NN2C(=N)/C(=C\c3cc(C)n(-c4ccccc4)c3C)C(=O)N=C2S1	-2.7	i	7.4	0.2	14.7	-2.9
CC1(C(O)(C#CC[N+]2(C)CCCCC2)c2ccccc2)CCCC1 (stereo not given)	6.9	+	-123.1	82.0	48.8	34.2
S=C(NCc1ccco1)Nc1ccc(Cl)cn1	11.5	i	-31.8	0.0	-12.6	-2.0
Nc1nc(Sc2ccc(C(F)(F)F)cc2[N+](=O)[O-])n[nH]1	4.0	i	-6.7	-5.1	2.1	-7.2
CCCCCCCCNC(=O)c1cccnc1SCC(=O)Nc1ccc(OC)cc1OC	64.2*	+	-4.6	-2.4	11.3	-2.7
COc1ccccc1NS(=O)(=O)c1cc(NC(=O)Nc2cccc(C)c2)ccc1N1CCCCC1	6.5	i	38.1*	1.3	24.4	-1.2
O=C(NC1CCS(=O)(=O)C1)/C(=C\c1ccccc1)NC(=O)c1ccccc1 (stereo not given)	-3.8	i	-2.1	0.3	3.5	-8.6
CN(C(=O)COC(=O)CCc1c[nH]c2ccccc12)c1ccccc1	/	/	-1.8	-6.2	/	-13.3
C=CCCC(=O)N1C[C@H]2CON(C)[C@H]2C[C@H]1c1ccc(-n2ccnc2)cc1	/	/	4.8	/	/	/
Cc1sc(-n2c(C)cc(/C=N/n3cnnc3)c2C)c(C#N)c1C	-3.4	i	36.0	-0.1	84.3*	34.8
O=C(/C=C/c1ccc2ccccc2n1)c1cc(Cl)ccc1O	67.0	+	-61.9	-4.9	8.1	-2.6
CCOC(=O)/C(=N/Nc1ccccc1)c1csc(Nc2ccccc2)n1	-6.3	i	11.2	-2.3	-3.2	-6.3
CCCC(=O)OCCNc1cc(SCc2ccco2)c2nonc2c1[N+](=O)[O-]	79.7*	+	31.4	50.6	9.1	33.9
Cc1cc(C(F)(F)F)n(-c2nc(C(=O)O)cs2)n1	1.5*	+	-8.8	4.3	-4.0	-1.6
CC(C)CCNC(=O)C1(c2cccs2)CCOCC1	4.3	i	1.2	0.8	26.5	0.2
Cc1ccc(NC2=C(NC(=O)c3ccccc3)C(=O)c3ccccc3C2=O)cc1Cl	-5.8	i	46.2*	-3.5	-1.8	-3.5
Cn1c(=O)c(C(=O)Nc2ncccc2O)c(O)c2ccccc21	2.5	i	-11.2	-0.4	81.7*	-4.0
N#CCC(=O)N/N=C\c1cccc(OC/C=C/c2ccccc2)c1	3.5	i	-15.0	1.7	18.5	-2.7
CCc1nnc(NC(=O)CN2CCN(Cc3ccc(F)cc3)CC2)s1	4.3	i	-5.6	-5.9	35.7	-9.6
CCN(CC(=O)Nc1ccccc1OC)CC(=O)Nc1c(Cl)ccc(C)c1Cl	-6.0	i	-5.3	1.7	8.9	-10.1
COc1ccc2cc(C(c3nnnn3C3CCCC3)N3CCc4ccccc4C3)c(=O)[nH]c2c1 (stereo not given)	1.6	i	40.8*	0.1	97.8*	5.3
O=C(CNC(=O)N1CC(=O)Nc2ccccc21)Nc1ccc(Cl)cc1Cl	/	/	-18.9	/	/	/
SMILES	eIF4H inh	PABP FP inh	PABP1 MLLE inh	A3A deaminase	PHOSPHO1 block	A3G deaminase
O=C(Nc1ccc([N+](=O)[O-])cc1)N1CCN(C(=O)C2CCCO2)CC1 (stereo not given)	-7.1	i	-6.0	2.6	47.6	-1.2
CC(C)C1NC2(C(=O)c3ccccc3C2=O)C2C(=O)N(c3ccc(F)cc3)C(=O)C12 (stereo not given)	50.6*	+	38.6	2.9	31.4	3.0
Cc1c(N)cc(N)cc1C(=O)O	82.7*	+	0.3	-2.0	9.0	-7.1
COc1ccccc1-n1c(CNC(=O)COc2ccccc2)n[nH]c1=S	-3.9	i	8.6	-3.0	81.6*	17.6
CC(=O)N1C(C(=O)O)Cc2c([nH]c3ccccc23)C1C (stereo not given)	-5.0	i	10.6	-6.3	44.7	-6.1
S=C(CN1CCCC1=S)N1CCOCC1	/	/	8.2	-0.6	/	-6.5
O=C(Oc1ccc(C(=S)N2CCOCC2)cc1Br)c1cc(Cl)ccc1Cl	-7.5	i	32.9	-4.6	8.0	-4.7
N#Cc1c(SCc2ccccc2)sc(C(=O)c2ccccc2)c1N	2.1	i	7.6	-2.4	73.0*	-12.1
COc1ccc(/C=C2\Oc3cc(OCC(=O)N4CCC[C@H]4CO)ccc3C2=O)c(OC)c1	72.8	+	-42.5	6.8	34.3	-0.3
Cc1ccc(NC(=O)c2c([N+](=O)[O-])c(C(C)(C)C)nn2C)cc1	-8.3	i	-10.0	1.2	19.2	-3.4
COc1ccc(CC(=O)O/N=C(\N)c2ccc(OC)cc2)cc1	-3.3	i	-3.8	-3.7	-68.4	-7.3
CCCCn1c(-c2csc3ccccc23)n[nH]c1=S	-10.0	i	-36.0	-3.5	95.0*	5.5
CCCCc1nc(SCC(=O)N2CCCCC2)c2c(=O)n(C)c(=O)n(C)c2n1	/	/	5.9	-0.2	/	-5.5
CC(=O)N1CCc2cc(N=NC3=C(O)CCCC3=O)ccc21	54.3*	+	-66.1	29.1	27.8	-3.8
Cc1csc(=O)n1CCC(=O)OCC(=O)NNC(=O)c1ccccc1	/	/	26.7	1.1	/	-6.3
Clc1ccccc1-c1ncc2ccccn12	-0.8	i	-1.8	-0.5	60.9*	-9.1
c1cn2c(NC3CCCCC3)c(-c3ccc(SC4CCCCC4)cc3)nc2cn1	/	/	-38.3	-4.2	/	-8.4
